HP1b chromo inh: inhibitors of HP1-beta chromodomain binding to methylated histone tails; P83916; AlphaScreen HP1-beta / biotin-H3K9me3 peptide binding; Potency, µM (doses to about 114 µM), inactives show at the highest dose activity change, negative = inhibition, usual class: inhibitors; 0.56% of 390,000 active; AID 540317; further: nearly all actives have a fitted effect of over 70% in size
Target sequence (P83916 whole entry, looked up): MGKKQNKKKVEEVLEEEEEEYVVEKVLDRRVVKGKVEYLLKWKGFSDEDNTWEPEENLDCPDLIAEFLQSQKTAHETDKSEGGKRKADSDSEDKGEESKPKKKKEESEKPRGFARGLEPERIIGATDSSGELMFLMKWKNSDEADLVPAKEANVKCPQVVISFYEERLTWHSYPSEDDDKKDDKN
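Compound inhibition of the preformed complex between 50 nM HP1-beta and 50 nM biotinylated H3K9me3 peptide was read by AlphaScreen. Buffer was PBS pH 7.4 with 0.01% Tween-20. Incubations ran 30 min at room temperature, with 10 ug/mL donor/acceptor beads.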
BAZ2B block: inhibitors of human BAZ2B bromodomain; Q9UIF8; AlphaScreen BAZ2B-H3K14Ac peptide displacement; Potency, µM (top dose mostly 114 µM), for the others: at the top dose activity change, negative = inhibition, usual class: inhibitors; 4.4% of 360,000 active; AID 504333; further: on the % scale 0 is the no-effect control and ±100 the full control effect; nearly all actives have a fitted effect of over 60% in size
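Protein-peptide AlphaScreen: BAZ2B 50 nM, b-H3K14Ac 50 nM, 1x PBS pH 7.4 + 0.01% Tween-20. Preincubation 30 min RT; cpd 30 min RT (top 110 uM); beads 20 min RT, light-protected.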
G9a inh: G9a (human) methyltransferase inhibition; Q96KQ7; G9a H3K9 monomethylation, AlphaScreen, 2 h; Potency, µM (top dose mostly 102 µM), for inactives: top-dose activity, negative = inhibition, hits mostly inhibitors; 8.8% of 350,000 active; further: on the % scale 0 is the no-effect control and ±100 the full control effect; nearly all actives have a fitted effect of over 75% in size
Target sequence (Q96KQ7 913-1193 limits assumed): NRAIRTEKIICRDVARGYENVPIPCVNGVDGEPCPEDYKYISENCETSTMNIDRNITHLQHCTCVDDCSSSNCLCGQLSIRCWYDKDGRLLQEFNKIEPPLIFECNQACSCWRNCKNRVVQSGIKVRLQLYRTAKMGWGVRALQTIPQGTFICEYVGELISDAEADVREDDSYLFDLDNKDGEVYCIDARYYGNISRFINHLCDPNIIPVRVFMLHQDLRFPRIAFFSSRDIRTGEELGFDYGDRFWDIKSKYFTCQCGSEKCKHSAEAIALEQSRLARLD
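G9a (20 nM) preincubated 15 min RT with compounds, then 500 nM biotinylated H3K9 peptide and 20 uM SAM added; 2 h RT reaction. Monomethyl-H3K9 product detected by AlphaScreen with anti-H3K9me1 antibody, streptavidin donor and anti-rabbit IgG acceptor beads.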
L3MBTL1 block: inhibitors of human L3MBTL1 | Potency, µM (series often up to 57.1 µM), inactives show at the top dose activity, negative = inhibition, most hits filed as inhibitors | AlphaScreen L3MBTL1–H3K9me1 peptide binding | AID 485360 | 0.66% of 230,000 active; further: on the % scale 0 is the no-effect control and ±100 the full control effect; nearly all actives have a fitted effect of over 60% in size
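First, the protein-peptide complex forms for 30 min at room temperature (L3MBTL1 50 nM, biotinylated H3K9me1 peptide 75 nM). Next, compounds are pin-transferred and incubated 30 min. Finally, AlphaScreen beads are added and read after 30 min.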
JMJD2A Tudor inh: blocks the human JMJD2A Tudor domain | Potency, µM (series often up to 114 µM), for the others: at the highest dose activity change, negative = inhibition, usual class: inhibitors | AID 504339 | 4.4% of 390,000 active | AlphaScreen JMJD2A-Tudor / H3K4me3 peptide binding; further: on the % scale 0 is the no-effect control and ±100 the full control effect; nearly all actives have a fitted effect of over 50% in size
Starred values were filed as active, the others as inactive; ? = inconclusive; nt = not tested or not shown; ! = not active in a repeat; [ ] = another dose, or the depositor's remark. Rows were chosen to be rich in hits. Some 11% of all compounds tested hit in one or more screens of this group. The call rests on the fitted dose curve; in most records, active means well fitted inhibition curve with a large enough effect; inconclusive means small, poorly fitted or top-dose-only effect; inactive means no such curve, though single readings can be large or run the other way. Potency means the concentration at half of the fitted maximal effect.

SMILES	HP1b chromo inh	BAZ2B block	G9a inh	L3MBTL1 block	JMJD2A Tudor inh
CCCCN(C)C(=O)c1ccc2c(c1)N(Cc1cccc(F)c1)C(=O)c1ccccc1S2	4.8%	-2.5%	-8.1%[59 µM]	nt	-23.4%
COc1ccc(S(=O)(=O)Nc2cccc(-c3ccc(N4CCC(C)CC4)nn3)c2)c(OC)c1	4.1%[57 µM]	-13.6%	-5.8%[59 µM]	nt	-17.6%
Cc1nc2ncccn2c1-c1csc(Nc2ccc(O)cc2)n1	20.2%	?	11.2µM*	-21.0%	-25.2%
COc1ccc(NC(=O)Nc2c(SC)nsc2SC)cc1	18.6%	-2.1%	39.8µM*	2.3%	5.3%[11.4 µM]
CSc1ccc2c(c1)N(CCC1CCCCN1C)c1ccccc1S2 (stereo not given)	?	31.6µM*	17.8µM*!	-6.6%	50.1µM*
Cc1ccccc1OCC(=O)Nc1ccc2c(c1)OCO2	43.3%	-5.0%	45.8%[12.7 µM]	-5.3%	-19.3%
Oc1ccc(Br)cc1C1C=C(c2ccc3c(c2)OCO3)NC(c2c(F)cccc2Cl)N1 (stereo not given)	-4.6%	nt	nt	nt	?
O=S(=O)(Nc1cc(Br)cc2cccnc12)c1ccccc1	9.3%	nt	nt	nt	-19.9%
Cc1cc2nc(-c3ccc(=O)[nH]c3)n(C)c2cc1C	16.7%	-9.2%	1.6%	nt	1.7%
Cc1cc(C)c(NC(=O)CN2CCN3CCCC3C2)c(C)c1 (stereo not given)	17.8%	-5.8%	11.2µM*	-9.5%	-9.7%
Cc1ccccc1C1c2[nH]c3ccccc3c2CCN1CCCn1cccn1 (stereo not given)	-17.4%	?	?	?	?
O=C(Cc1ccccc1)Nc1nc2ccccc2[nH]1	17.5%	-8.6%	-32.4%	-3.6%	-23.3%
CCOC(=O)c1sc(NS(=O)(=O)c2ccc(C)cc2)nc1C	38.6%	?	50.1µM*	-1.0%	-7.1%
CC(C)C(=O)Nc1cc(S(=O)(=O)N2CCOCC2)ccc1N1CCCCC1	?	nt	nt	-1.8%	-25.5%
NC(=O)c1ccc[n+](CC(=O)c2cccc([N+](=O)[O-])c2)c1	42.9%	1.8%	-13.3%	nt	-4.7%
COC(=O)C(CC(=O)c1ccc(Br)cc1)n1nc(C)cc1C (stereo not given)	-8.3%	?	nt	14.7%	-13.1%
O=C(O)CCCCCNS(=O)(=O)c1ccc2c3c(cccc13)C(=O)N2	38.2%	-35.9%	79.4µM*	-13.9%	-2.1%
CCOC(=O)N1CCN(S(=O)(=O)c2ccc(C(=O)Nc3sc4c(c3C(=O)OC)CCN(C)C4)cc2)CC1	31.8%	-22.6%	56.2µM*	nt	-28.1%
CCOc1ccc(-n2c(SCc3cc(=O)oc4cc(C)ccc34)nnc2-c2cccnc2)cc1	31.2%	-35.2%	6.9%[59 µM]	-0.6%	-10.3%
O=C(c1ccco1)N1CCN(CCOCCOc2cccc3ccccc23)CC1	20.4%	?	?	nt	-23.3%
O=C(O)c1cccc(N2CCCC2=O)c1	12.8%	-4.4%	50.1µM*	-5.7%	-11.0%
Cc1cc(/C=N/NC(N)=S)c(C)n1-c1ccc(Cl)c(Cl)c1	3.2%	-7.2%	?	?	?
Cc1ccc2nc(Nc3ccc(Br)cc3)nc(-c3ccccc3)c2c1	177.3%	19.5%	47.6%[59 µM]	nt	48.4%
Cc1ccccc1OCC(=O)NC1=NCCS1	38.5%	-29.4%	28.2µM*	nt	-7.7%
O=[N+]([O-])c1cc(-c2ccc(/C=N/n3cnnc3)o2)ccc1Cl	15.8%	-8.8%	nt	-1.1%	-22.3%
SMILES	HP1b chromo inh	BAZ2B block	G9a inh	L3MBTL1 block	JMJD2A Tudor inh
COC(=O)N/N=C/c1cc(N=Nc2ccccc2Cl)ccc1O	32.7%	?	-24.3%	-19.6%	?
COc1ccccc1CNC(=O)c1cccc(N(C)C)c1	8.5%	-36.3%	8.91µM*	nt	-29.4%
CCn1c(SCC(N)=O)nnc1-c1cc2c(C)nn(-c3ccccc3)c2s1	34.1%	9.1%	44.7µM*	-1.7%	-15.3%
CC(=O)c1ccc(NC(=O)CN2CCOCC2)cc1	40.2%	-35.6%	-10.3%[59 µM]	6.4%	-7.8%
Cc1ccc(CN2CCN(Cc3ccc4cc(F)ccc4n3)CC2CCO)o1 (stereo not given)	19.5%[57 µM]	-34.2%	56.2µM*	-8.2%	-8.5%
CC(=O)O/C(=C\c1cn(C(C)=O)c2ccccc12)C(=O)O	31.4%	?	35.5µM*	nt	-0.7%
c1ccc2c(c1)ncn2CCOCCOCCn1cnc2ccccc21	25.1%	70.8µM*	?	-18.6%[11.4 µM]	-18.0%
O=C1CCCc2oc3c(cc(NS(=O)(=O)c4ccc5c6c(cccc46)C(=O)N5)c4ccccc43)c21	6.7%	-28.7%	?	nt	-29.4%
CC(=O)N(/C=C1\SC(=S)N(c2ccccc2)C1=O)c1ccccc1	-3.5%	?	?	-19.0%	?
C#CCOCCOCCOCCNc1nc(N2CCN(C(=O)CCCCCCCCCCNC(=O)[C@H](CCCCN)n3cc(CCCC(=O)O)nn3)CC2)nc(N2CCN(C(=O)CCCCCCCCCCNC(=O)[C@H](CCCCN)n3cc(CCCC(=O)O)nn3)CC2)n1	31.9%	-33.7%	6.0%[2.33 µM]	-9.2%	?
CCCN(C(=O)Cc1c(C(=O)O)n(C)c2ccccc12)c1cccc(C)c1	41.5%	-4.4%	25.6%[0.501 µM]	nt	-4.7%
Cc1ccc(C(=O)N/C(=C\c2ccc(-c3ccccc3[N+](=O)[O-])o2)C(=O)NCCCN2CCOCC2)cc1	0.3%	?	44.7µM*	nt	?
COC(=O)c1ccc(CN2CCc3ccccc32)cc1	-19.2%	?	nt	-3.2%	39.8µM*
COc1cc(NC(c2ccccc2)c2ccccc2)cc(OC)c1OC	-7.1%	44.7µM*	39.8µM*	-10.7%	-22.1%
O=[N+]([O-])c1ccc(OCCN2CCNCC2)cc1	?	50.1µM*	nt	16.1%	25.1µM*
CC(=O)c1sc(NC(=O)c2c(-c3ccccc3)c(-c3ccccc3)nn(C)c2=O)nc1C	35.1%	1.6%	-3.9%[59 µM]	nt	-12.3%
Cc1nn(CCC(=O)NNC(=S)Nc2ccc(Cl)cc2)c(C)c1[N+](=O)[O-]	-6.7%	4.5%	10µM*	15.3%[11.4 µM]	-18.7%
Cc1nnc(N2C(=O)C(O)=C(C(=O)c3ccco3)C2c2ccc(C(C)C)cc2)s1 (stereo not given)	35.7%	-11.9%	44.7µM*	-0.2%	?
O=C(c1cc([N+](=O)[O-])ccc1Cl)N1CCN(c2ccc(F)cc2)CC1	4.4%	-36.4%	44.7µM*	-1.4%	-20.7%
O=C(CN1CCCc2ccccc21)N/N=C/c1c(O)ccc2ccccc12	?	-11.8%	39.8µM*	-7.5%	?
CN(C)c1ccc(C=C2SC(=S)NC2=O)cc1	-9.9%[57 µM]	nt	nt	nt	?
CCC(C)NCCOCCSc1ccc(Cl)cc1 (stereo not given)	?	79.4µM*	8.91µM*	6.6%	3.55µM*
Cc1cc(C)nc(SCC(=O)N/N=C/c2cc(C)n(-c3ccccc3C)c2C)n1	?	44.7µM*	50.1µM*	-13.1%	?
COC(=O)c1ccc2c(=O)n(CCCCCC(=O)NCCc3ccc(Cl)cc3)c(=O)[nH]c2c1	1.4%	-0.3%	9.8%[59 µM]	nt	-23.3%
COc1ccc(Cl)cc1NC(=O)CN1Cc2ccccc2C1=O	26.3%	-3.2%	-11.5%[59 µM]	nt	-9.6%
Oc1c(C2=NCCNC(C(F)(F)F)=C2)ccc2ccccc12	?	25.1µM*	-108.5%[59 µM]	-15.3%	50.1µM*
Cc1ccnc(SC2CC(=O)N(c3ccc([N+](=O)[O-])cc3)C2=O)n1 (stereo not given)	51.9%	-23.5%	35.5µM*	-1.7%	-4.7%
CC1=CCC(/C=N\Nc2nnc3c(n2)[nH]c2ccccc23)CC1 (stereo not given)	nt	50.1µM*	-8.4%[59 µM]	-6.2%	nt

Source: PubChem (National Center for Advancing Translational Sciences (NCATS))
